# Data as given in PubChem BioAssay (NCATS).
# Inconclusive results are not listed. Where a call stands in place of a potency, no number is given. Unmarked numbers belong to inactive results. Active and inactive are the calls of the source. Calls come from the whole dose curve; as a rule, active = well fitted curve in the direction sought with a large enough effect; inconclusive = small, poorly fitted or top-dose-only effect, or another doubt; inactive = no such curve, though single readings can be large; an effect the other way counts as inactive or inconclusive.
# How the values were obtained:
# Furin (Homo sapiens) = Furin (Homo sapiens) (UniProt P09958); assay: Furin counterscreen qHTS for Zika virus inhibitors (AID 1347149); conditions: furin enzymatic counterscreen, fluorogenic substrate; series mostly up to 57.5 µM; note: nearly all actives have a fitted effect of over 70% in size; note: potency is the fitted concentration of half-maximal effect;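 for activity change, negative = inhibition: purified recombinant full-length human furin enzyme at 5 nM; fluorescence gain from furin cutting a BOC-RVRR-AMC peptide substrate over 15 min; top concentration of the series differs between compounds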
# Sequence of Furin (Homo sapiens) (P09958 whole entry, looked up): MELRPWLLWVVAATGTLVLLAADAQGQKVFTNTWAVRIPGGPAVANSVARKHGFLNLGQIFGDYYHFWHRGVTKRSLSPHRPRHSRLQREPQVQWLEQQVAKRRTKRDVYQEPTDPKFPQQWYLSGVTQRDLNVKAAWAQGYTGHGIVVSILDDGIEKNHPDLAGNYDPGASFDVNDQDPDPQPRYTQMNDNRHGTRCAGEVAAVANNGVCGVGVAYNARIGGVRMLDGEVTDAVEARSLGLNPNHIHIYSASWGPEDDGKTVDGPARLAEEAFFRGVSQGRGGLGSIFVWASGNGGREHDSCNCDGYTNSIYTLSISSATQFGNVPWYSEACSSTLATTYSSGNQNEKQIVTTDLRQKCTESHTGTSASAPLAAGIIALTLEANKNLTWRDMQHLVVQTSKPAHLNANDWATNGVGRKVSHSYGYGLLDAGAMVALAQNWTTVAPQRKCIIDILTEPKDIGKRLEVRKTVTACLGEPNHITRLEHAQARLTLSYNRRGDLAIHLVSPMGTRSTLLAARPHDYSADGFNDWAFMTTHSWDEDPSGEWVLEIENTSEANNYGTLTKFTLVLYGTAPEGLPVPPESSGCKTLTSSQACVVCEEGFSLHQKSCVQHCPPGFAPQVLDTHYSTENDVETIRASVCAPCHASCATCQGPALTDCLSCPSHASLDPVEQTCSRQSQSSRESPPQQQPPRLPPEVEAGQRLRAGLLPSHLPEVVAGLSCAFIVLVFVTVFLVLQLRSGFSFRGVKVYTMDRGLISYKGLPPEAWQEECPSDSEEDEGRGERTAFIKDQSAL
# Summary of the method: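 Fluorogenic cleavage of BOC-RVRR-AMC (2 microM final, Km ~15 µM) was monitored (ex 340, em 450 nm) at 37C after 15 min RT preincubation of 5 nM furin with compounds in HEPES pH 7.0 buffer with CaCl2 and Triton X-100. Percent inhibition was fitted to a 4-parameter Hill curve.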
# [1] = test system: Zika virus NS2B-NS3 protease (linked construct); assay: Confirmatory screen NINDS AMC qHTS for Zika virus inhibitors (AID 1347152); conditions: Purified linked NS2B-NS3, AMC substrate fluorescence; series mostly up to 56.6 µM; note: nearly all actives have a fitted effect of over 70% in size; note: potency is the fitted concentration of half-maximal effect;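 for activity change, negative = inhibition: AMC fluorescence gain from cleaved Bz-Nle-KRR-AMC substrate over 15 min; top concentration of the series differs between compounds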
# Summary of the method: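 Linked NS2B-NS3 1 nM, Tris pH 8.0/0.01% Tween 20; cpd 15 min RT dark; + Nle-KRR-AMC 10 µM (Km 18.3 µM); read 0 and 15 min, 340/450 nm; %inh vs controls, 4-param Hill.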
# [2] = test system: Zika virus NS2B-NS3 protease (unlinked complex); assay: Confirmatory screen GU AMC qHTS for Zika virus inhibitors (AID 1347153); conditions: Recombinant NS2B-NS3 protease, AMC substrate fluorescence; series mostly up to 57.1 µM; note: nearly all actives have a fitted effect of over 70% in size;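 for potency: enzyme at 25 nM with substrate at 10 µM below its Km of 18.3 µM; potency is the fitted concentration of half-maximal effect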
# Summary of the method: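 Fluorescence change (ex 340/em 450 nm) over 15 min, ~20% substrate conversion, normalized to no-inhibitor and no-enzyme controls, then Hill-fitted. Unlinked protease at 25 nM; AMC peptide 10 µM.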
# [3] = Confirmatory screen NINDS Rhodamine qHTS for Zika virus inhibitors (AID 1347161); conditions: purified enzyme assay, Rhodamine110 substrate fluorescence, 15 min; series mostly up to 114 µM; note: nearly all actives have a fitted effect of over 60% in size; note: potency is the fitted concentration of half-maximal effect;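 for activity change, negative = inhibition: purified Zika NS2B-NS3 protease with linked NS2B cofactor domain and Rhodamine110 peptide substrate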
# Summary of the method: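 Single-chain NS2B-NS3 protease, 25 nM, pH 8.0; compounds preincubated 15 min. Activity: Rhodamine110 release from 1.5 microM substrate over 15 min, room temperature, data fitted to 4-parameter Hill.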
# [4] = test system: Zika virus NS2B-NS3 protease (linked construct); assay: 384 well plate NINDS Rhodamine confirmatory qHTS for Zika virus inhibitors (AID 1347164); conditions: rhodamine-110 peptide substrate fluorescence; series mostly up to 1 mM;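 note: fluorescence from protease cleavage of Ac-LKRR-rhodamine 110 substrate; potency is the fitted concentration of half-maximal effect; nearly all actives have a fitted effect of over 65% in size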
# Summary of the method: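 Fluorescence read at ex 485 nm/em 538 nm, 25 min after adding 10 microM Ac-LKRR-Rd substrate at room temperature in the dark; signal normalized to no-enzyme and no-inhibitor controls. Enzyme final 5, 30 or 60 nM; compounds, ~15 min preincubation.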
# [5] = HepG2 cells viability qHTS for Zika virus inhibitors (AID 1347168); conditions: Zika counter-screen; series mostly up to 45.9 µM
# Summary of the method: (§1)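 Compounds were tested in concentration series on cells grown in DMEM containing 4% FBS. After 24 to 48 hours, cellular ATP was measured by luminescence with CellTiter Glo.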
# [6] = qHTS to identify inhibitors of the type 1 interferon - major histocompatibility complex class I in skeletal muscle: primary screen against the NCATS Mechanism Interrogation Plate v5.0 (MIPE) Libary (AID 1347411); conditions: iHSKM cells + IFN-b, HiBiT-tagged MHC-I luminescence, 24 h; series mostly up to 45.8 µM; note: nearly all actives have a fitted effect of over 65% in size; note: potency is the fitted concentration of half-maximal effect
# Summary of the method: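 Immortalized human C25cl48 myoblasts with HiBit knocked into endogenous HLA-B*08:01 were stimulated with 4.0 ng/ml IFN-beta and exposed to compounds (11-point 1:3 titration, top 46 uM final) for 24 hrs at 37 C; HiBiT lytic luminescence measured.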
# [7] = test system: Zika virus NS2B-NS3 protease; assay: Primary screen GU AMC qHTS for Zika virus inhibitors (AID 1347154); conditions: Zika NS2B-NS3 unlinked protease, AMC fluorogenic substrate; series mostly up to 54.1 µM; note: nearly all actives have a fitted effect of over 70% in size; note: potency is the fitted concentration of half-maximal effect
# Summary of the method: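 Fluorogenic AMC-substrate cleavage by noncovalent NS2B-NS3 protease complex (25 nM, pH 8.0 Tris buffer with Tween 20) followed for 15 minutes at room temperature (~20% conversion). Percent inhibition from ex340/em450 signal change, fitted by 4-parameter Hill equation.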
# [8] = test system: Zika virus NS2B-NS3 protease (unlinked complex); assay: Primary screen GU Rhodamine qHTS for Zika virus inhibitors: Unlinked NS2B-NS3 protease assay (AID 1347159); conditions: Recombinant ZIKV NS2B-NS3 protease, Rhodamine110 substrate fluorescence; series mostly up to 107 µM; note: nearly all actives have a fitted effect of over 60% in size; note: potency is the fitted concentration of half-maximal effect
# Summary of the method: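 A qHTS format was used, with compound concentrations ranging up to 114 microM. Each compound was preincubated with 25 nM NS2B-NS3 protease, and the substrate was then added at 1.5 microM. Curves were fitted with a 4-parameter Hill model.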
# [9] = test system: Zika virus NS2B-NS3 protease (linked construct); assay: Primary screen NINDS Rhodamine qHTS for Zika virus inhibitors (AID 1347160); conditions: purified NS2B-NS3 protease, Rhodamine110 substrate fluorescence; series mostly up to 57.1 µM; note: nearly all actives have a fitted effect of over 55% in size; note: potency is the fitted concentration of half-maximal effect
# Summary of the method: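 Kinetic fluorescence (Ex 480 nm, Em 540 nm) over 15 min with 1.5 microM Rhodamine110 peptide and 25 nM linked protease.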
# [10] = Vero cells viability qHTS for Zika virus inhibitors (AID 1347167); conditions: cytotoxicity counter-screen (Zika); series mostly up to 45.9 µM
# Summary of the method: as §1
# [11] = Tertiary RLuc qRT-PCR qHTS assay for Zika virus inhibitors (AID 1347169); conditions: infected Vero cells, reporter luminescence, 48-72 h; series mostly up to 45.9 µM; note: nearly all actives have a fitted effect of over 55% in size; note: potency is the fitted concentration of half-maximal effect; for activity change, negative = inhibition: top concentration of the series differs between compounds
# Summary of the method: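 Luminescence read-out: live-cell Renilla luciferase substrate applied to infected Vero cells, signal measured after 1-1.5 hrs. Cells had received compound before ZIKV-RLuc (Cambodian strain, MOI 1-2) infection and were incubated 48-72 hrs at 37 degrees C.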
# [12] = Confirmatory screen GU Rhodamine qHTS for Zika virus inhibitors qHTS (AID 1347157); conditions: purified enzyme assay, Rhodamine110 substrate fluorescence, 15 min; series mostly up to 114 µM
# Summary of the method: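 Percent inhibition came from the 15-min rise in Rhodamine110 fluorescence (1.5 microM substrate, ~15% conversion), normalized to no-inhibitor and no-enzyme wells and Hill-fitted. Unlinked protease, 25 nM, pH 8.0 Tris buffer; compounds up to 114 microM, 15-min preincubation.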
# [13] = ZIKV-mCherry secondary qHTS for Zika virus inhibitors (AID 1347158); conditions: Vero cells, ZIKV-mCherry infection imaging, 48-72 h; series mostly up to 49.2 µM; note: top concentration of the series differs between compounds
# Summary of the method: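 Vero cells, 5,000/well, plated overnight at 37 °C, then compound added and infected with recombinant ZIKV-mCherry at MOI 1 for 48-72 h. PFA-fixed, Hoechst nuclear stain, high-content imaging; cells with mCherry intensity above 450 RFU scored infected, reported as percent infection.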
# [14] = test system: Zika virus NS2B-NS3 protease (linked); assay: 384 well plate NINDS AMC confirmatory qHTS for Zika virus inhibitors (AID 1347163); conditions: Recombinant NS2B-NS3 protease, Ac-VKTGKR-AMC fluorescence; series mostly up to 100 µM; note: nearly all actives have a fitted effect of over 50% in size; note: potency is the fitted concentration of half-maximal effect;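 for activity change, negative = inhibition: linked protease at 5 30 or 60 nM final depending on run; fluorescence of AMC released from Ac-VKTGKR-AMC peptide cleaved by the protease; top concentration of the series differs between compounds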
# Summary of the method: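 Linked protease 5/30/60 nM final; cpds up to 1 mM final, ~15 min preinc. Substrate Ac-VKTGKR-AMC 30 microM final. RT, dark, 25 min; FI ex 355/em 460; normalized to no-enzyme/no-inhibitor ctrls.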
structure (smiles),measurement,setting,value
O=C(O)Cc1cccc(OCCCN(Cc2cccc(C(F)(F)F)c2Cl)CC(c2ccccc2)c2ccccc2)c1,Potency,Furin (Homo sapiens),7.62 µM (active)
same,Potency,[1],19.2 µM (active)
same,Potency,[2],17.1 µM (active)
same,Potency,[3],1.56 µM (active)
same,Potency,[4],28.2 µM (active)
same,outcome,[5],inactive
same,Potency,[6],inactive
c1cc(OCCN2CCCCC2)cc(-c2n[nH]c3ccc(-c4ncn[nH]4)cc23)c1,Potency,Furin (Homo sapiens),21.5 µM (active)
same,Potency,[1],24.1 µM (active)
same,Potency,[7],24.1 µM (active)
same,Potency,[8],inactive
same,Potency,[9],inactive
same,Potency,[3],inactive
same,outcome,[10],inactive
same,outcome,[5],inactive
same,Potency,[11],inactive
same,Potency,[6],inactive
C[C@]12CCC3=C4CCC(=O)C=C4CC[C@@H]3[C@H]1CC[C@@]2(O)CC#N,Potency,[7],inactive
COc1cc(Nc2nc3ccccc3nc2NS(=O)(=O)c2ccc(NC(=O)c3ccc(C)c(OC)c3)cc2)cc(OC)c1,Potency,[1],6.98 µM (active)
same,Potency,[2],5.55 µM (active)
same,Potency,[12],1.39 µM (active)
same,outcome,[13],inactive
same,Potency,[8],1.78 µM (active)
same,Potency,[3],1.39 µM (active)
same,Potency,[14],inactive
same,Potency,[4],8.91 µM (active)
same,outcome,[10],inactive
same,outcome,[5],inactive
same,Potency,[6],inactive
COc1cc(Cl)cn2c(-c3cccc(NC4CNC4)n3)cnc12,Potency,Furin (Homo sapiens),27.1 µM (active)
same,Potency,[1],27.1 µM (active)
same,Potency,[2],inactive
same,outcome,[10],inactive
same,outcome,[5],inactive
same,Potency,[11],inactive
CCCCC[C@H](O)C=C[C@H]1[C@H](O)CC(=O)[C@H]1CCCCCCC(=O)O,Potency,Furin (Homo sapiens),inactive
same,Potency,[1],inactive
same,Potency,[2],inactive
same,Potency,[3],inactive
same,outcome,[10],inactive
same,outcome,[5],inactive
same,Potency,[11],inactive
CNC(=O)c1cc(COc2nnc(Nc3ccc(Cl)cc3)c3ccoc23)ccn1,Potency,[7],inactive
O=C1Nc2ccc(I)cc2C1=Cc1cc(Br)c(O)c(Br)c1,Potency,Furin (Homo sapiens),inactive
same,Potency,[1],inactive
same,Potency,[2],inactive
same,Potency,[7],12.1 µM (active)
same,Potency,[3],24.8 µM (active)
same,outcome,[10],inactive
same,outcome,[5],inactive
same,Potency,[11],inactive
O=S(=O)(O)c1ccc2cc(N=Nc3cc(S(=O)(=O)O)c4cccnc4c3O)ccc2c1,Potency,Furin (Homo sapiens),inactive
same,Potency,[12],1.39 µM (active)
same,Potency,[8],0.794 µM (active)
same,Potency,[9],1.26 µM (active)
same,Potency,[3],1.39 µM (active)
same,Potency,[14],79.4 µM (active)
same,Potency,[4],0.562 µM (active)
same,outcome,[10],inactive
same,outcome,[5],inactive
same,Potency,[11],3.7 µM (active)
same,Potency,[6],inactive
CN(C)c1nc(Cc2ccc(NC(=O)c3ccc(C(F)(F)F)cc3)cc2)nc(N(C)C)c1CC(=O)O,Potency,[7],inactive
same,Potency,[8],inactive
same,Potency,[9],inactive
COc1nccc(-c2c(-c3ccc(F)cc3)ncn2C2CCNCC2)n1,Potency,[7],inactive
same,Potency,[8],inactive
same,Potency,[9],inactive
same,Potency,[6],inactive
CC(C)(OCc1nn(Cc2ccccc2)c2ccccc12)C(=O)O,Potency,[7],inactive
same,Potency,[8],inactive
same,Potency,[9],inactive
same,Potency,[6],inactive
Clc1ccc(C2(c3ccc(-c4cn[nH]c4)cc3)CCNCC2)cc1,Potency,[7],inactive
same,Potency,[8],inactive
same,Potency,[9],inactive
O=C(O)CCNc1cc(N2CCc3ccccc3CC2)nc(-c2ccccn2)n1,Potency,[7],inactive
same,Potency,[8],inactive
same,"activity change, negative = inhibition",[9],-4.33% [at 10.7 µM]
same,Potency,[6],inactive
Cc1ccccc1-n1c(Cn2nc(-c3cccc(O)c3)c3c(N)ncnc32)nc2cccc(C)c2c1=O,Potency,[7],inactive
same,Potency,[8],inactive
same,Potency,[9],inactive
same,Potency,[6],20.8 µM (active)
CN1C(=O)C(Cc2c[nH]c3ccccc23)NC1=S (stereo unspecified),Potency,[7],inactive
same,Potency,[8],inactive
same,Potency,[9],inactive
same,Potency,[6],inactive
CN(C)CCOc1cc(-c2cn[nH]c2)ccc1NC(=O)C1COc2ccccc2O1 (stereo unspecified),Potency,[7],inactive
same,Potency,[8],inactive
same,Potency,[9],inactive
same,Potency,[6],inactive
Cc1cccc2c1CC[C@H](CN1CCC(c3c(Cl)cccc3Cl)CC1)C[C@@H]2O,Potency,[7],inactive
same,Potency,[8],inactive
same,Potency,[9],inactive
CC1(C)CC(=O)c2c(C(F)(F)F)nn(-c3ccc(C(N)=O)c(NC4CCC(O)CC4)c3)c2C1 (stereo unspecified),Potency,[7],inactive
same,Potency,[8],inactive
CNc1nc(Nc2ccc(C(=O)N3CCOCC3)cc2OC)ncc1Cl,Potency,[7],inactive
same,Potency,[8],inactive
same,Potency,[9],inactive
same,Potency,[6],inactive
Nc1ncnc2c1c(-c1cccc(OCc3ccccc3)c1)cn2C1CC(CN2CCC2)C1 (stereo unspecified),Potency,[7],inactive
same,Potency,[8],inactive
same,Potency,[9],inactive
C[C@@H](NC(=O)c1ncnc(N)c1Cl)c1ncc(C(=O)Nc2cc(C(F)(F)F)c(Cl)cn2)s1,Potency,[7],inactive
same,Potency,[8],inactive
same,Potency,[9],inactive
CN1CCc2c(n(Cc3ccc(C(=O)NO)cc3)c3ccccc23)C1,Potency,[7],inactive
same,Potency,[8],inactive
same,Potency,[9],inactive
O=C(Nc1cccc(C(F)(F)F)c1)Nc1cc(S(=O)(=O)NC2CC2)ccc1-c1ccsc1,Potency,[7],inactive
same,Potency,[8],22.4 µM (active)
Cn1c(=O)c(-c2c(Cl)cccc2Cl)cc2cnc(Nc3cccc(C(=O)O)c3)nc21,Potency,[7],inactive
same,Potency,[12],11.1 µM (active)
same,Potency,[8],7.94 µM (active)
same,Potency,[9],inactive
same,Potency,[3],13.9 µM (active)
same,Potency,[6],inactive
Cc1ccc2c(c1)c1c(n2CCc2ccc(C)nc2)CCN(C)C1,Potency,[7],inactive
same,Potency,[8],inactive
same,Potency,[9],inactive
